# Activity calls are given as the source filed them. Rule for the calls: active = hit-call score of the fitted dose curve at least 0.9, where 1 is the maximum; inactive = score below 0.9.
# Read-out: UDP glucuronosyltransferase (UGT1A6), UGT1A6 (gene 54578)
# Experiment: LTEA_HepaRG_UGT1A6: Life Technologies and Expression Analysis (LTEA) Assay for UDP glucuronosyltransferase (UGT1A6) using HepaRG (AID 2283539)
# Conditions: mRNA level, 48 h; actives raise or lower the signal
# Method: LTEA_HepaRG is a cell based, multiplexed-readout assay that uses HepaRG, a human liver cell line, with measurements taken at 48 hours after chemical dosing on a 96-well plate.LTEA_HepaRG_UGT1A6 is one of 102 assay component(s) measured in the LTEA HepaRG cell culture assay. It is a marker of NR mediated metabolism.Data from the assay component LTEA_HepaRG_UGT1A6 was analyzed into 1 endpoint. This assay endpoint, LTEA_HepaRG_UGT1A6, was analyzed with bidirectional fitting relative to DMSO as the negative control and baseline of activity. Using a type of inducible reporter, measures of mRNA induction for gain or loss-of-signal activity can be used to understand regulation of transcription factor activity. To generalize the intended target to other relatable targets, this assay endpoint is annotated to the transferase intended target family, where the subfamily is glucuronosyltransferase.
# A total of 1060 chemcials from the ToxCast library were tested in eight-point concentration-response experiments. Cell culture and cytotoxicity assays were conducted at Thermo Fisher Scientific's Custom Services facility (Madison, WI). A single lot of human HepaRG cells (Thermo Fisher Scientific, Frederick, MD) was used for the cell culture experiments. 96-well format collagen type I coated plates of human HepaRG cells were prepared using established methods. Briefly, cryopreserved HepaRG cells were thawed, plated at a density of approximately 100,000 cells/well in HepaRG Thaw, Plate, and General Purpose media (HPRG770, Thermo Fisher Scientific), and incubated for 48 hours. 0.5% DMSO was selected as vehicle control to balance the requisite need of DMSO in HepaRG cultures to maintain differentiation (for example, baseline metabolism, proportions of hepatocytes vs. cholangiocytes), while enabling further hepatic receptor pathway activation (for example, PXR and CAR) in response to chemical exposure. 48 hours after plating, the culture medium was replaced with HepaRG Serum-Free Incudtion Media. Cells were exposed to each test chemical in duplicate and maintained in CO2 incubators for another 48 hours. Chemical plates were thawed to room temperature and 200x concentrations of treatment groups were prepared. 8-point conentration-reponse curves were made with the highest exposure at 100 uM, followed by half-log dilutions, all in 0.5% DMSO. Each test plate contained variouse controls, induction positive controls (1mM phenobarbital), cytotoxicity positive controls ([…] aflatoxin B1), vehicle controls (0.5% DMSO), and total lysis controls (0.5% DMSO). Cell morphology images were taken using an Essen IncuCyte FLR automated microscope, with six 96-well plates imaged in about 24 minutes. Images were captured and exported and JPEG files. Spent culture media was transfered to black-well plates for the LDH assay, and remaining media was sorted at -80 C for later use. Cells were treated with RLT buffer and frozen until shipped for gene expression analysis. Total RNA was isolated from the cell suspension in 75 uL of Buffer RLT (Qiagen, Germantown, MD 20874) by Quintiles/Expression Analysis (Durham, NC) using a custom isolation procedure. Total RNA from each plate well was transferred to a preamplification plate. Fluidigm's 96.96 Dynamic ArrayTM (Fluidigm, Amsterdam, the Netherlands) technology was used for gene expression analyses by quantitative reverse transcription polymerase chain reaction (qRT-PCR, performed by Quintiles/Expression Analysis, Durham, NC)89. Standard TaqManTM Assays (Applied Biosystems/ThermoFisher Scientific, Foster City, CA) were used to assess the expression of 93 genes selected based on their selectivity and sensitivity to important hepatic receptors known to be modulated by environmental chemicals; importance in human hepatocyte functionality; and hepatotoxicity. […]
row,SMILES,outcome
1,Clc1cccc(Cl)c1,inactive
2,CN(C)C(=S)S,inactive
3,CC(C)(C)c1ccccc1O,inactive
4,CC(C)O.CC(C)O.OCCN(CCO)CCO.OCCN(CCO)CCO.[Ti],inactive
5,O=C(N[C@H]1CN2CCC1CC2)c1ccc2c(c1)OCCO2,inactive
6,COc1ccccc1N,inactive
7,O=C(O)C1(c2ccc3c(c2)OC[C@H](Cc2ccc(-c4ccccc4)cc2)[C@H]3O)CCCC1,inactive
8,N#Cc1cccnc1,inactive
9,Clc1cccc(Cl)c1Cl,inactive
10,OCCN(CCO)CCO,inactive
11,Cc1cc(C)cc(C)c1,inactive
12,Oc1c(Cl)cc(Cl)cc1Cl,inactive
13,Oc1cc(Cl)c(Cl)cc1Cl,inactive
14,CCCCCCCCCCCCc1cccc(S(=O)(=O)O)c1,inactive

# From PubChem BioAssay (EPA / NIEHS)
